Hit rate of the full screen: of about 5,500 compounds, about 2,000 (36%) were called active. Another 18% or so got no clear call; they are omitted. No stated cut-off is given here; in the data, active means normalized growth mostly below about 0.91 (no sharp cut-off); inconclusive means no clear call, values can overlap the other calls; inactive means mostly above about 0.92. The list shows a part of the results.
Experiment: chemical genetic growth profiling, strain panel (AID 1159580);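 further: tested at 20 µM; growth read once vehicle control cultures reached saturation at 30 °C; 1 = growth at the plate median or of vehicle wells; lower values mean less growth of the strain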
Conditions: growth OD

Measured: normalized growth

O=c1[nH]cnc2nc[nH]c12
inactive: S. cerevisiae deletion strains, locus YJR066W, strain TOR1, active compounds read low 0.979 | S. cerevisiae deletion strains, locus YJR075W, strain HOC1, active compounds read low 1.01 | S. cerevisiae deletion strains, locus YKL009W, strain mrt4, active compounds read low 0.974 | S. cerevisiae deletion strains, locus YKL068W, active compounds read low 1.02 | S. cerevisiae deletion strains, locus YKL085W, strain MDH1 (second series), active compounds read low 0.984 | S. cerevisiae deletion strains, locus YKL085W, strain MDH1, active compounds read low 0.984 | S. cerevisiae deletion strains, locus YKL160W, strain elf1, active compounds read low 1.01 | S. cerevisiae deletion strains, locus YKR001C, strain vps1, active compounds read low 0.975 | S. cerevisiae deletion strains, locus YKR026C, strain gcn3, active compounds read low 1.02 | S. cerevisiae deletion strains, locus YKR091W, strain srl3, active compounds read low 1.02 | S. cerevisiae deletion strains, locus YLL001W, strain dnm1, active compounds read low 1.01 | S. cerevisiae deletion strains, locus YLL026W, active compounds read low 1.02 | S. cerevisiae deletion strains, locus YLL041C, strain sdh2, active compounds read low 1.02 | S. cerevisiae deletion strains, locus YLR027C, strain aat2, active compounds read low 1.01 | S. cerevisiae deletion strains, locus YLR039C, strain RIC1, active compounds read low 1.01 | S. cerevisiae deletion strains, locus YLR058C, strain SHM2, active compounds read low 1 | S. cerevisiae deletion strains, locus YLR102C, strain apc9, active compounds read low 0.979 | S. cerevisiae deletion strains, locus YLR113W, strain HOG1, active compounds read low 1.01 | S. cerevisiae deletion strains, locus YLR221C, strain rsa3, active compounds read low 1.02 | S. cerevisiae deletion strains, locus YLR258W, strain gsy2, active compounds read low 1.01 | S. cerevisiae deletion strains, locus YLR262C, strain YPT6 (second series), active compounds read low 1.02 | S. cerevisiae deletion strains, locus YLR262C, strain YPT6, active compounds read low 0.991 | S. cerevisiae deletion strains, locus YLR268W, strain sec22, active compounds read low 0.971 | S. cerevisiae deletion strains, locus YLR320W, strain mms22, active compounds read low 1.03 | S. cerevisiae deletion strains, locus YLR330W, strain CHS5, active compounds read low 0.998 | S. cerevisiae deletion strains, locus YLR342W, strain FKS1 (second series), active compounds read low 0.975 | S. cerevisiae deletion strains, locus YLR342W, strain FKS1, active compounds read low 1.02 | S. cerevisiae deletion strains, locus YLR357W, strain rsc2, active compounds read low 1.04 | S. cerevisiae deletion strains, locus YLR370C, strain arc18, active compounds read low 1 | S. cerevisiae deletion strains, locus YLR371W, strain rom2, active compounds read low 0.962 | S. cerevisiae deletion strains, locus YLR384C, strain iki3, active compounds read low 1 | S. cerevisiae deletion strains, locus YLR418C, strain cdc73, active compounds read low 0.994 | S. cerevisiae deletion strains, locus YML016C, strain PPZ1, active compounds read low 0.995 | S. cerevisiae deletion strains, locus YML032C, strain rad52, active compounds read low 0.988 | S. cerevisiae deletion strains, locus YML120C, strain ndi1, active compounds read low 1.01 | S. cerevisiae deletion strains, locus YML124C, strain tub3, active compounds read low 0.978 | S. cerevisiae deletion strains, locus YMR058W, strain fet3, active compounds read low 1.02 | S. cerevisiae deletion strains, locus YMR078C, strain ctf18, active compounds read low 0.997 | S. cerevisiae deletion strains, locus YMR125W, strain sto1, active compounds read low 1.01 | S. cerevisiae deletion strains, locus YMR129W, active compounds read low 1.01 | S. cerevisiae deletion strains, locus YMR205C, strain PFK2, active compounds read low 1.02 | S. cerevisiae deletion strains, locus YMR223W, strain ubp8, active compounds read low 0.985 | S. cerevisiae deletion strains, locus YMR231W, strain pep5, active compounds read low 0.987 | S. cerevisiae deletion strains, locus YMR263W, strain SAP30, active compounds read low 0.999 | S. cerevisiae deletion strains, locus YMR307W, strain GAS1, active compounds read low 1.02 | S. cerevisiae deletion strains, locus YNL067W, strain RPL9B, active compounds read low 1.02 | S. cerevisiae deletion strains, locus YNL071W, strain lat1, active compounds read low 1.01 | S. cerevisiae deletion strains, locus YNL153C, strain GIM3, active compounds read low 1.02 | S. cerevisiae deletion strains, locus YNL183C, strain NPR1, active compounds read low 0.978 | S. cerevisiae deletion strains, locus YNL209W, strain ssb2, active compounds read low 1.02 | S. cerevisiae deletion strains, locus YNL233W, strain BNI4, active compounds read low 0.999 | S. cerevisiae deletion strains, locus YNL248C, strain rpa49, active compounds read low 1.02 | S. cerevisiae deletion strains, locus YNL250W, strain rad50, active compounds read low 0.977 | S. cerevisiae deletion strains, locus YNL271C, strain bni1, active compounds read low 0.978 | S. cerevisiae deletion strains, locus YNL298W, strain CLA4, active compounds read low 1 | S. cerevisiae deletion strains, locus YNL307C, strain MCK1, active compounds read low 0.982 | S. cerevisiae deletion strains, locus YNL322C, strain KRE1 (second series), active compounds read low 1.02 | S. cerevisiae deletion strains, locus YNL322C, strain KRE1, active compounds read low 1.01 | S. cerevisiae deletion strains, locus YNR049C, strain mso1, active compounds read low 1.03 | S. cerevisiae deletion strains, locus YNR052C, strain pop2, active compounds read low 0.978 | S. cerevisiae deletion strains, locus YOL012C, strain htz1 1.01 | S. cerevisiae deletion strains, locus YOL147C, strain pex11, active compounds read low 0.98 | S. cerevisiae deletion strains, locus YOR001W, strain rrp6, active compounds read low 1.02 | S. cerevisiae deletion strains, locus YOR061W, strain CKA2, active compounds read low 0.99 | S. cerevisiae deletion strains, locus YOR069W, strain VPS5, active compounds read low 0.988 | S. cerevisiae deletion strains, locus YOR070C, strain gyp1, active compounds read low 1.01 | S. cerevisiae deletion strains, locus YOR080W, strain dia2, active compounds read low 1.03 | S. cerevisiae deletion strains, locus YOR083W, strain WHI5, active compounds read low 1.01 | S. cerevisiae deletion strains, locus YOR106W, strain vam3, active compounds read low 1.01 | S. cerevisiae deletion strains, locus YOR136W, strain idh2, active compounds read low 0.973 | S. cerevisiae deletion strains, locus YOR144C, strain elg1, active compounds read low 0.989 | S. cerevisiae deletion strains, locus YOR184W, strain ser1, active compounds read low 0.98 | S. cerevisiae deletion strains, locus YOR231W, strain MKK1, active compounds read low 1.02 | S. cerevisiae deletion strains, locus YOR265W, strain rbl2, active compounds read low 1.03 | S. cerevisiae deletion strains, locus YOR270C, strain vph1, active compounds read low 1.11 | S. cerevisiae deletion strains, locus YOR290C, strain snf2, active compounds read low 1 | S. cerevisiae deletion strains, locus YOR316C, strain cot1, active compounds read low 0.989 | S. cerevisiae deletion strains, locus YPL051W, strain arl3, active compounds read low 1.03 | S. cerevisiae deletion strains, locus YPL055C, strain LGE1, active compounds read low 1.03 | S. cerevisiae deletion strains, locus YPL078C, strain atp4, active compounds read low 1.02 | S. cerevisiae deletion strains, locus YPL106C, strain sse1, active compounds read low 0.994 | S. cerevisiae deletion strains, locus YPL240C, strain hsp82, active compounds read low 1.01 | S. cerevisiae deletion strains, locus YPL256C, strain CLN2, active compounds read low 0.996 | S. cerevisiae deletion strains, locus YPR119W, strain clb2, active compounds read low 0.99 | S. cerevisiae deletion strains, locus YPR141C, strain kar3, active compounds read low 0.977 | S. cerevisiae deletion strains, locus YPR163C, strain tif3, active compounds read low 0.988 | S. cerevisiae deletion strains, locus YPR167C, strain met16, active compounds read low 0.965 | S. cerevisiae deletion strains, strain wtn01, active compounds read low 0.975 | S. cerevisiae strains, strain wild type, active compounds read low 1
